The source of these data is PubChem BioAssay (EPA / NIEHS).

Molecules are shown by their SMILES. A structure can be active in one record and inactive in another. Activity calls are given as the source filed them. How the source made its calls: active means hit-call score of the fitted dose curve at least 0.9, where 1 is the maximum; inactive means score below 0.9.

Read-out in assay [1]: Macrophage colony-stimulating factor (MCSF), CSF1 (gene 1435)
The experiment in a line: BSK_hDFCGF_MCSF: BioMAP Diversity Plus: hDFCGF Assay for Macrophage colony-stimulating factor (MCSF) Biomarker Activity (AID 2283060). To be noted: primary human foreskin fibroblasts; actives raise or lower the signal. In a few lines:
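Primary human foreskin fibroblasts dosed with chemical; 24 h later, M-CSF quantified by ELISA; curves fitted in both directions vs DMSO negative control.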

Assay [2] in a line: BSK_hDFCGF_SRB: Viability Assessment in the BioMAP Diversity Plus: hDFCGF Assay (AID 2283061).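 Further: cells exposed to compound for 24 h before the read.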 Particulars: primary human foreskin fibroblasts. An outline of the steps: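 Readout is SRB absorbance at 560 nm, reflecting total protein in parallel cultures of human foreskin fibroblasts harvested 24 h after chemical dosing. Activity was fitted bidirectionally relative to DMSO.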

Read-out in assay [3]: TIMP metallopeptidase inhibitor 1 (TIMP1), TIMP1 (gene 7076)
Briefly: BSK_hDFCGF_TIMP1: BioMAP Diversity Plus: hDFCGF Assay for TIMP metallopeptidase inhibitor 1 (TIMP1) Biomarker Activity (AID 2283062). Particulars: primary human foreskin fibroblasts; actives raise or lower the signal. In a few lines:
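Human skin fibroblasts (primary), hDFCGF system; compound exposure 24 h; TIMP-1 by ELISA; bidirectional fit vs DMSO negative control; overt cytotoxicity by SRB in parallel wells.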

Read-out in assay [4]: Monokine induced gamma interferon (MIG), CXCL9 (gene 4283)
The experiment in a line: BSK_hDFCGF_MIG: BioMAP Diversity Plus: hDFCGF Assay for Monokine induced gamma interferon (MIG) Biomarker Activity (AID 2283063). Particulars: primary human foreskin fibroblasts; actives raise or lower the signal. In a few lines: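 Chemicals were added to primary human foreskin fibroblast cultures, which were sampled 24 h later. MIG levels were then quantified by ELISA and responses fitted in both directions relative to DMSO.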

Read-out in assay [5]: Matrix Metallopeptidase 1 (MMP1), MMP1 (gene 4312)
Briefly: BSK_hDFCGF_MMP1: BioMAP Diversity Plus: hDFCGF Assay for Matrix Metallopeptidase 1 (MMP1) Biomarker Activity (AID 2283064). To be noted: primary human foreskin fibroblasts; actives raise or lower the signal. In a few lines:
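Human foreskin fibroblasts exposed to chemical for 24 h; MMP1 detected by ELISA, with DMSO as baseline for bidirectional fitting.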

Read-out in assay [6]: Vascular cell adhesion molecule 1 (VCAM1), VCAM1 (gene 7412)
Briefly: BSK_hDFCGF_VCAM1: BioMAP Diversity Plus: hDFCGF Assay for Vascular cell adhesion molecule 1 (VCAM1) Biomarker Activity (AID 2283065).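 On AC50: VCAM-1 protein level quantified by ELISA after 24 h chemical exposure.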 To be noted: primary human foreskin fibroblasts; actives raise or lower the signal. In a few lines: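 Human foreskin fibroblast primary cells, chemical exposure 24 h; VCAM-1 by ELISA; bidirectional fit, DMSO = negative control/baseline.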

Read-out in assay [7]: Plasminogen activator inhibitor-1 (PAI1), SERPINE1 (gene 5054)
The experiment in a line: BSK_hDFCGF_PAI1: BioMAP Diversity Plus: hDFCGF Assay for Plasminogen activator inhibitor-1 (PAI1) Biomarker Activity (AID 2283066). Particulars: primary human foreskin fibroblasts; actives raise or lower the signal. An outline of the steps: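 Fibroblasts from human foreskin were treated with test chemical. After 24 h, PAI-1 was measured by ELISA. Activity was fitted in both directions relative to DMSO.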

Read-out in assay [8]: Intercellular Adhesion Molecule 1 (ICAM1), ICAM1 (gene 3383)
The experiment in a line: BSK_KF3CT_ICAM1: BioMAP Diversity Plus: KF3CT Assay for Intercellular Adhesion Molecule 1 (ICAM1) Biomarker Activity (AID 2283067). To be noted: primary human keratinocytes with fibroblasts; actives raise or lower the signal. In a few lines:
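ICAM-1 levels are measured by ELISA 24 h after dosing a primary human co-culture of keratinocytes and foreskin fibroblasts. Activity in either direction is fitted relative to DMSO vehicle.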

Read-out in assay [9]: Interferon-gamma inducible Protein 10 (IP10), CXCL10 (gene 3627)
The experiment in a line: BSK_KF3CT_IP10: BioMAP Diversity Plus: KF3CT Assay for Interferon-gamma inducible Protein 10 (IP10) Biomarker Activity (AID 2283068). Particulars: primary human keratinocytes with fibroblasts; actives raise or lower the signal. An outline of the steps: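 ELISA read-out of IP-10 after 24 h chemical dosing of human skin primary co-culture (keratinocytes, foreskin fibroblasts). Gain or loss of signal relative to DMSO, bidirectional curve fit.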

The nature of assay [10]: BSK_KF3CT_SRB: Viability Assessment in the BioMAP Diversity Plus: KF3CT Assay (AID 2283069).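 Further: read 24 h after compound addition; fitted for both signal gain and loss against DMSO baseline.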 To be noted: primary human keratinocytes with fibroblasts. An outline of the steps: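 Overt cytotoxicity is assessed as total protein by sulforhodamine B staining in parallel human skin co-cultures at 24 h after dosing. DMSO serves as negative control and baseline.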
Read-out in assay [11]: Interleukin-1 alpha (IL1a), IL1A (gene 3552)
Briefly: BSK_KF3CT_IL1a: BioMAP Diversity Plus: KF3CT Assay for Interleukin-1 alpha (IL1a) Biomarker Activity (AID 2283070). To be noted: primary human keratinocytes with fibroblasts; actives raise or lower the signal. An outline of the steps: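 Readout is IL-1a level by ELISA, compared bidirectionally with DMSO as baseline. Cells: human keratinocytes co-cultured with foreskin fibroblasts, harvested 24 h post-dose.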

Read-out in assay [12]: TIMP metallopeptidase inhibitor 2 (TIMP2), TIMP2 (gene 7077)
The experiment in a line: BSK_KF3CT_TIMP2: BioMAP Diversity Plus: KF3CT Assay for TIMP metallopeptidase inhibitor 2 (TIMP2) Biomarker Activity (AID 2283071). Particulars: primary human keratinocytes with fibroblasts; actives raise or lower the signal. In a few lines:
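Chemicals were dosed onto human skin primary co-cultures of keratinocytes and foreskin fibroblasts, and TIMP-2 was measured by ELISA after 24 hours. Activity in either direction was fitted relative to DMSO.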

Read-out in assay [13]: C-C motif chemokine 2 (Homo sapiens) (UniProt P13500)
The experiment in a line: BSK_KF3CT_MCP1: BioMAP Diversity Plus: KF3CT Assay for Monocyte Chemoattractant Protein 1 (MCP1/CCL2) Biomarker Activity (AID 2283073). To be noted: primary human keratinocytes with fibroblasts; actives raise or lower the signal. An outline of the steps: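 ELISA readout of MCP-1 after 24 h chemical dosing of a human skin primary co-culture of keratinocytes and foreskin fibroblasts. Activity was fitted in both directions against DMSO.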

Read-out in assay [14]: Matrix Metallopeptidase 9 (MMP9), MMP9 (gene 4318)
Briefly: BSK_KF3CT_MMP9: BioMAP Diversity Plus: KF3CT Assay for Matrix Metallopeptidase 9 (MMP9) Biomarker Activity (AID 2283074).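 On AC50: MMP9 protein level quantified by ELISA in the co-culture.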 Particulars: primary human keratinocytes with fibroblasts; actives raise or lower the signal. An outline of the steps:
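Values come from bidirectional fitting relative to DMSO of MMP-9 levels, which were measured by ELISA. Measurements were taken 24 h after chemical dosing of a keratinocyte and foreskin fibroblast co-culture.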

Read-out in assay [15]: urokinase plasminogen activator (uPA), PLAU (gene 5328)
Briefly: BSK_KF3CT_uPA: BioMAP Diversity Plus: KF3CT Assay for urokinase plasminogen activator (uPA) Biomarker Activity (AID 2283075). Particulars: primary human keratinocytes with fibroblasts; actives raise or lower the signal. In a few lines: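 Values derive from bidirectional fitting against DMSO controls. Keratinocyte/foreskin fibroblast co-cultures received chemical; 24 h later uPA was detected by ELISA, with SRB total-protein staining in parallel wells for overt cytotoxicity.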

Read-out in another assay: CD40, CD40 (gene 958)
The experiment in a line: BSK_LPS_CD40: BioMAP Diversity Plus: LPS Assay for CD40 Biomarker Activity (AID 2283076). To be noted: primary human HUVEC with PBMC; actives raise or lower the signal. In a few lines: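 Cells were dosed, incubated 24 h, then assayed for CD40 by ELISA. Gain or loss of signal was analysed relative to DMSO controls. The culture paired human umbilical vein endothelium with peripheral blood mononuclear cells.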

Read-out in assay [16]: E-selectin (Homo sapiens) (UniProt P16581)
Briefly: BSK_LPS_Eselectin: BioMAP Diversity Plus: LPS Assay for Eselectin Biomarker Activity (AID 2283077). To be noted: primary human HUVEC with PBMC; actives raise or lower the signal. An outline of the steps:
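Primary human vascular co-culture (endothelium plus PBMC) was dosed with chemical, then E-selectin quantified by ELISA at 24 h. Endpoint values derive from bidirectional curve fitting relative to DMSO.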

Read-out in assay [17]: Interleukin-8 (IL8), CXCL8 (gene 3576)
Briefly: BSK_LPS_IL8: BioMAP Diversity Plus: LPS Assay for Interleukin-8 (IL8) Biomarker Activity (AID 2283078). To be noted: primary human HUVEC with PBMC; actives raise or lower the signal. In a few lines:
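Readout is IL-8 by ELISA, taken 24 h after compounds were added to LPS-stimulated endothelial/PBMC co-cultures. Both increases and decreases relative to DMSO control were scored through bidirectional fitting.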

Assay [18] in a line: BSK_LPS_SRB: Viability Assessment in the BioMAP Diversity Plus: LPS Assay (AID 2283079).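 Further: total protein by sulforhodamine B absorbance as a cytotoxicity measure; measured one day after compound addition; fitted in both directions against DMSO so loss or gain of signal counts.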 To be noted: primary human HUVEC with PBMC. In a few lines:
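Readout is SRB absorbance at 560 nm (0.1% stain, TCA-fixed parallel cultures) as a total-protein cytotoxicity measure. Cells: primary human umbilical vein endothelium plus peripheral blood mononuclear cells, 24 h after chemical exposure; DMSO served as baseline.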

Read-out in assay [19]: Transforming growth factor beta 1 (TGFb1), TGFB1 (gene 7040)
Briefly: BSK_KF3CT_TGFb1: BioMAP Diversity Plus: KF3CT Assay for Transforming growth factor beta 1 (TGFb1) Biomarker Activity (AID 2283072). Particulars: primary human keratinocytes with fibroblasts; actives raise or lower the signal. In a few lines:
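KF3CT co-culture (keratinocytes + fibroblasts), 24 h exposure → TGF-b1 ELISA → bidirectional fit, DMSO = baseline. Parallel SRB total-protein staining (0.1% SRB, 10% TCA fixation, 560 nm) for cytotoxicity.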

E-selectin (Homo sapiens), sequence (P16581 whole entry, looked up): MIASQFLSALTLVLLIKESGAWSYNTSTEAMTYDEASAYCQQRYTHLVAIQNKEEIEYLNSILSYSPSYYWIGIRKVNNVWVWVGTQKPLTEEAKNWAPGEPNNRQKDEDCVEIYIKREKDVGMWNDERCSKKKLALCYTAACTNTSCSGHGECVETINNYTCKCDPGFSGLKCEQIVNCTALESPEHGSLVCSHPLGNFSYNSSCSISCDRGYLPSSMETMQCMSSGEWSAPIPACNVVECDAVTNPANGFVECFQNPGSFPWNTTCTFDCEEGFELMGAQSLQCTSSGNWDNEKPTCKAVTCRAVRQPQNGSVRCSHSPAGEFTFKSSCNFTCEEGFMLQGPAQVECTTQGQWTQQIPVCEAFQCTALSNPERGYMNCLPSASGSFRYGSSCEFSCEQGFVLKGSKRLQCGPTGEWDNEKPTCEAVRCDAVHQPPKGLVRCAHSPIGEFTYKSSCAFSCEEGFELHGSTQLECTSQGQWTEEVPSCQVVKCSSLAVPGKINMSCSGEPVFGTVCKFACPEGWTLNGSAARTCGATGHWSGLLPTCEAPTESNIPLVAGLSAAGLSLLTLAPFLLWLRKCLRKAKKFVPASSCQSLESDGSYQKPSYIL

As for `O=C(O)CCC(F)(F)C(F)(F)C(F)(F)C(F)(F)C(F)(F)F`, the AC50 is 220 nM (active) in [1], 13.8 µM (active) in [5] and 5.95 µM (active) in assay [17]. Moreover, the result in assay [1], in [2], in assay [3], in assay [4], in assay [5] and in assay [6] was inactive. For the same molecule, the outcome in assay [7], in [8], in [9], in assay [10], in assay [11] and in assay [12] was inactive. In addition, the outcome is “inactive” in assay [13]; “inactive” in assay [14]; “inactive” in assay [15]; “inactive” in the assay with CD40, CD40 (gene 958); “inactive” in [16]; “inactive” in [17]. The result in assay [18] was inactive.

With `CN(Cc1cnc2nc(N)nc(N)c2n1)c1ccc(C(=O)N[C@@H](CCC(=O)O)C(=O)O)cc1`, the AC50 in assay [1] is 2650 nM (active); in assay [15], 4.77 µM (active). Further, the result in assay [1], in [2], in assay [3], in assay [4], in [5] and in [6] was inactive. The result in assay [7], in assay [8], in assay [9], in assay [10], in assay [11] and in assay [12] was inactive. In addition, the outcome in [19] is “inactive”; in [13], “inactive”; in [15], “inactive”; in the assay with CD40, CD40 (gene 958) it was “inactive”; in assay [16], “inactive”; in [17], “inactive”. For the same molecule, the result in [18] was inactive.

As for `CCCCCCCCCCCCCCCCCC[N+](C)(C)Cc1ccccc1`, the AC50 in assay [1] was 721 nM (active); in assay [2], 556 nM (active); in assay [3] it was 553 nM (active); in assay [4], 1.86 µM (active); in assay [5] it was 3.93 µM (active); in [6] it was 715 nM (active). The AC50 in assay [7] is 636 nM (active); in assay [8], 5.58 µM (active); in assay [9], 2.54 µM (active); in assay [10] it was 2.62 µM (active); in assay [11], 4.24 µM (active); in assay [12], 3.25 µM (active). Besides, the AC50 in [13] was 6.52 µM (active); in assay [14], 2.75 µM (active); in [15] it was 2.95 µM (active); with CD40, CD40 (gene 958), 2.74 µM (active); in assay [16], 2.87 µM (active); in [17] it was 5.17 µM (active). Besides, the AC50 in assay [18] was 2.66 µM (active). Moreover, the outcome in assay [19] was inactive.

On to `OCC(F)(F)C(F)(F)C(F)(F)C(F)(F)C(F)(F)C(F)(F)C(F)(F)C(F)(F)C(F)(F)C(F)(F)C(F)(F)F`, for which the outcome in assay [1], in [2], in assay [3], in [4], in assay [5] and in assay [6] was inactive. Moreover, the result in assay [7], in assay [8], in assay [9], in [10], in [11] and in assay [12] was inactive. Also, the outcome in assay [13] is “inactive”; in [15] it was “inactive”; in the assay with CD40, CD40 (gene 958), “inactive”; in assay [16], “inactive”; in [17], “inactive”; in assay [18], “inactive”. In addition, in assay [6], the AC50 is 189 nM (active).

For the molecule `C[C@]12CC[C@@H]3c4ccc(O)cc4CC[C@H]3[C@@H]1C[C@@H](O)[C@@H]2O`, the outcome in assay [1], in [2], in [3], in [4], in assay [5] and in assay [6] was inactive. Further, the result in assay [7], in assay [8], in assay [9], in assay [10], in [11] and in [12] was inactive. The outcome in assay [19] is “inactive”; in assay [13], “inactive”; in [15], “inactive”; in the assay with CD40, CD40 (gene 958) it was “inactive”; in assay [16], “inactive”; in [17] it was “inactive”. In assay [18], the outcome was inactive.
